Among the test systems are PRKD3; PRKG1; PRKG2; PRKX; PRP4; QSK; RAF1; RET.
Common to all, as to settings: concentration: 1 μM,replicates: in singlicate; n = 1
Another assay deals with T1, PRKR.
T1 construct: gene EIF2AK2

The subject of a further assay is T2, PYK2.
T2 construct: gene PTK2B

SMILES strings stand for the structures.

The record followed here is PMC5540273 (PLoS ONE, 2017).
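Also: KINOMEscan kinase panel screen.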

With `CN(c1cccc(CNc2nc(Nc3ccc4c(c3)CC(=O)N4)ncc2C(F)(F)F)c1)S(C)(=O)=O`, the “%Inh” value in the assay on PRKD3 is reported as 28%; in the assay with PRKG1 it was 0%; with PRKG2, 0%; in the assay on PRKR, 0%; in the assay on PRKX it was 0%; with PRP4 it was 0%. Also, the “%Inh” value worked out at 71% with PYK2, 0% in the assay with QSK, 0% in the assay on RAF1 and 85% in the assay with RET.

Turning to `Cc1cccc2c(-c3ccncc3)c(-c3ccc(F)cc3)nn12.Cl` [GW461487], the “%Inh” value in the assay on PRKD3 is 0%; in the assay on PRKG1 it was 9%; with PRKG2 it was 8%; with PRKR, 0%; in the assay on PRKX, 3%; with PRP4, 7%. Further, the “%Inh” value is 22% in the assay with PYK2, 15% with QSK, 11% in the assay on RAF1 and 18% in the assay on RET.

As for `COc1cccc(CNC(=O)NC2CCN(c3ccnc(Nc4cc(OC)c(OC)c(OC)c4)n3)C2)c1` (stereo not shown) [GSK1379765], the “%Inh” value worked out at 0% with PRKD3; 3% with PRKG1; 0% in the assay on PRKG2; 0% in the assay on PRKR; 33% in the assay on PRKX; 48% in the assay with PRP4. Besides, the “%Inh” value in the assay with PYK2 is 0%; in the assay with QSK, 0%; with RAF1, 21%; with RET, 19%.

For `CC(C)S(=O)(=O)N1CCN(Cc2ccc3c(c2)nc(NC(=O)c2ccsc2)n3C[C@H](O)c2ccccc2)CC1` [GW635815], the “%Inh” value in the assay on PRKD3 stood at 0%; in the assay with PRKG1, 23%; with PRKG2, 18%; in the assay on PRKR, 0%; in the assay with PRKX, 16%; in the assay on PRP4 it was 10%. The “%Inh” value is listed as 38% with PYK2, 3% in the assay on QSK, 6% in the assay on RAF1 and 44% in the assay on RET.

Take `Cc1ccn2nc(-c3ccc(F)cc3)c(-c3ccncc3)c2c1.Cl` [GW457859]: the “%Inh” value in the assay on PRKD3 is recorded as 30%; with PRKG1, 0%; in the assay on PRKG2, 19%; with PRKR, 12%; in the assay on PRKX it was 21%; with PRP4 it was 28%. Moreover, the “%Inh” value in the assay with PYK2 is given as 0%; with QSK, 0%; with RAF1, 15%; in the assay on RET, 4%.

For the compound `NC(=O)Nc1sc(-c2ccc(F)cc2)cc1C(N)=O` [GW789449], the “%Inh” value with PRKD3 was 0%; in the assay with PRKG1 it was 6%; in the assay on PRKG2 it was 8%; in the assay on PRKR, 35%; with PRKX it was 0%; in the assay with PRP4 it was 75%. For the same compound, the “%Inh” value came to 26% in the assay with PYK2, 0% in the assay on QSK, 43% in the assay on RAF1 and 55% with RET.

In the case of `O=C(NOCC1CC1)c1cc(Br)c(F)c(F)c1Nc1ccc(I)cc1Cl`, the “%Inh” value was 0% in the assay on PRKD3; 0% in the assay on PRKG1; 0% in the assay on PRKG2; 0% in the assay on PRKR; 0% with PRKX; 32% in the assay on PRP4. The “%Inh” value was 0% in the assay on PYK2, 0% with QSK, 0% in the assay with RAF1 and 6% with RET.

Turning to `c1ccc(Oc2ccc(Nc3ccnc4ccc(-c5ccccn5)cc34)cc2)cc1` [GW407034], the “%Inh” value with PRKD3 worked out at 33%; in the assay with PRKG1 it was 0%; with PRKG2, 0%; in the assay with PRKR, 0%; with PRKX it was 12%; in the assay with PRP4, 4%. The “%Inh” value in the assay with PYK2 is 0%; in the assay with QSK, 14%; in the assay on RAF1, 19%; in the assay on RET, 6%.

Regarding `C[C@@H]1CCN(C(=O)N2CCCC2)C[C@@H]1N(C)c1ncnc2[nH]ccc12`, the “%Inh” value in the assay on PRKD3 amounted to 26%; with PRKG1, 29%; in the assay with PRKG2, 13%; with PRKR, 0%; in the assay on PRKX it was 0%; in the assay with PRP4, 0%. The “%Inh” value in the assay with PYK2 was 0%; in the assay with QSK, 0%; in the assay with RAF1, 10%; with RET it was 41%.

Regarding `COc1cc(Nc2nccc(N3CCC(NC(=O)c4cccc(C#N)c4)C3)n2)cc(OC)c1OC` (stereo not shown) [GSK1379751], the “%Inh” value with PRKD3 is 0%; in the assay with PRKG1, 0%; in the assay with PRKG2 it was 0%; with PRKR, 0%; in the assay on PRKX, 0%; in the assay with PRP4, 54%. Also, the “%Inh” value in the assay with PYK2 is given as 0%; in the assay with QSK it was 0%; with RAF1 it was 26%; in the assay with RET, 14%.

For the compound `CCn1c(-c2nonc2N)nc2cncc(Br)c21` [SB-738004], the “%Inh” value with PRKD3 is recorded as 0%; in the assay on PRKG1, 0%; with PRKG2 it was 92.1%; with PRKR it was 36%; in the assay with PRKX, 0%; with PRP4, 27%. The “%Inh” value in the assay on PYK2 came to 0%; in the assay with QSK it was 0%; in the assay with RAF1 it was 10%; with RET it was 26%.

Consider `COc1cc2nccc(Nc3ccc(Oc4ccccc4)cc3)c2cc1OC.Cl` [GI261656], for which the “%Inh” value in the assay on PRKD3 was 6%; with PRKG1 it was 0%; with PRKG2, 0%; with PRKR, 0%; with PRKX, 0%; in the assay with PRP4, 48%. Moreover, the “%Inh” value with PYK2 came to 0%; in the assay with QSK, 3%; in the assay with RAF1 it was 11%; with RET, 23%.

`CCN1CCN(CCCC(=O)Nc2n[nH]c3nc(-c4ccc(O)cc4)c(Br)cc23)CC1` [SB-731579]: the “%Inh” value in the assay with PRKD3 is 0%; in the assay with PRKG1, 3%; in the assay with PRKG2, 6%; in the assay on PRKR, 0%; with PRKX, 0%; in the assay with PRP4 it was 0%. Moreover, the “%Inh” value in the assay on PYK2 came to 0%; with QSK it was 50%; in the assay with RAF1, 17%; with RET, 23%.

For `COC(=O)c1cccc(NC(=O)NC2CCN(c3ccnc(NCc4ccc(F)cc4)n3)CC2)c1` [GSK1379860], the “%Inh” value was found to be 25% with PRKD3; 0% in the assay with PRKG1; 0% in the assay with PRKG2; 0% with PRKR; 9% in the assay on PRKX; 30% in the assay on PRP4. Also, the “%Inh” value with PYK2 amounted to 9%; with QSK, 9%; with RAF1, 15%; in the assay with RET, 9%.

As for `Cn1ccc2ncnc(Oc3ccc(NC(=O)Nc4cccc(C(F)(F)F)c4)c(F)c3)c21`, the “%Inh” value in the assay with PRKD3 was 0%; with PRKG1 it was 18%; in the assay with PRKG2, 17%; in the assay on PRKR, 10%; with PRKX, 0%; with PRP4, 14%. The “%Inh” value in the assay with PYK2 was determined as 11%; with QSK, 0%; in the assay with RAF1, 80%; in the assay with RET, 100%.

With `O=C(Nc1ccccc1)c1cccc(Oc2ccc3nccn3n2)c1`, the “%Inh” value was 1% with PRKD3; 2% in the assay on PRKG1; 0% with PRKG2; 0% with PRKR; 70% with PRKX; 0% in the assay with PRP4. In addition, the “%Inh” value came out at 0% in the assay on PYK2, 0% in the assay on QSK, 78% in the assay with RAF1 and 0% with RET.
